Data taken from PubChem BioAssay.
Values without a mark were called inactive. Active and inactive are the calls of the source. Unless noted, no stated cut-off is given here; in the data, active means inhibition above about 36%; inactive means the rest.

Columns and labels:
[1] = tested on: transactivating tegument protein VP16 (Human herpesvirus 1); experiment: VP16 transactivation reporter inhibitors, counter-screen for SRC2 inhibitor project, cell-based, luminescence, single concentration (AID 652007); settings: cell-based VP16 transactivation luciferase reporter, at 8.9 µM, active compounds read high
[2] = target: Nuclear receptor coactivator 2 (Homo sapiens) (UniProt Q15596); experiment: SRC2 coactivator transcriptional activity inhibitors, confirmation, cell-based, luminescence, HEK293, triplicate (AID 652008;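 active means mean inhibition above 46.5%, the solvent-only control mean plus 3 SD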;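 further: 0% = DMSO-treated cells and 100% = Gossypol at 36 µM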); settings: HEK293 GAL4-SRC2 luciferase reporter, at 8.9 µM, active compounds read high
Chain of Nuclear receptor coactivator 2 (Homo sapiens) (Q15596 whole entry, looked up, the tested form may be a part): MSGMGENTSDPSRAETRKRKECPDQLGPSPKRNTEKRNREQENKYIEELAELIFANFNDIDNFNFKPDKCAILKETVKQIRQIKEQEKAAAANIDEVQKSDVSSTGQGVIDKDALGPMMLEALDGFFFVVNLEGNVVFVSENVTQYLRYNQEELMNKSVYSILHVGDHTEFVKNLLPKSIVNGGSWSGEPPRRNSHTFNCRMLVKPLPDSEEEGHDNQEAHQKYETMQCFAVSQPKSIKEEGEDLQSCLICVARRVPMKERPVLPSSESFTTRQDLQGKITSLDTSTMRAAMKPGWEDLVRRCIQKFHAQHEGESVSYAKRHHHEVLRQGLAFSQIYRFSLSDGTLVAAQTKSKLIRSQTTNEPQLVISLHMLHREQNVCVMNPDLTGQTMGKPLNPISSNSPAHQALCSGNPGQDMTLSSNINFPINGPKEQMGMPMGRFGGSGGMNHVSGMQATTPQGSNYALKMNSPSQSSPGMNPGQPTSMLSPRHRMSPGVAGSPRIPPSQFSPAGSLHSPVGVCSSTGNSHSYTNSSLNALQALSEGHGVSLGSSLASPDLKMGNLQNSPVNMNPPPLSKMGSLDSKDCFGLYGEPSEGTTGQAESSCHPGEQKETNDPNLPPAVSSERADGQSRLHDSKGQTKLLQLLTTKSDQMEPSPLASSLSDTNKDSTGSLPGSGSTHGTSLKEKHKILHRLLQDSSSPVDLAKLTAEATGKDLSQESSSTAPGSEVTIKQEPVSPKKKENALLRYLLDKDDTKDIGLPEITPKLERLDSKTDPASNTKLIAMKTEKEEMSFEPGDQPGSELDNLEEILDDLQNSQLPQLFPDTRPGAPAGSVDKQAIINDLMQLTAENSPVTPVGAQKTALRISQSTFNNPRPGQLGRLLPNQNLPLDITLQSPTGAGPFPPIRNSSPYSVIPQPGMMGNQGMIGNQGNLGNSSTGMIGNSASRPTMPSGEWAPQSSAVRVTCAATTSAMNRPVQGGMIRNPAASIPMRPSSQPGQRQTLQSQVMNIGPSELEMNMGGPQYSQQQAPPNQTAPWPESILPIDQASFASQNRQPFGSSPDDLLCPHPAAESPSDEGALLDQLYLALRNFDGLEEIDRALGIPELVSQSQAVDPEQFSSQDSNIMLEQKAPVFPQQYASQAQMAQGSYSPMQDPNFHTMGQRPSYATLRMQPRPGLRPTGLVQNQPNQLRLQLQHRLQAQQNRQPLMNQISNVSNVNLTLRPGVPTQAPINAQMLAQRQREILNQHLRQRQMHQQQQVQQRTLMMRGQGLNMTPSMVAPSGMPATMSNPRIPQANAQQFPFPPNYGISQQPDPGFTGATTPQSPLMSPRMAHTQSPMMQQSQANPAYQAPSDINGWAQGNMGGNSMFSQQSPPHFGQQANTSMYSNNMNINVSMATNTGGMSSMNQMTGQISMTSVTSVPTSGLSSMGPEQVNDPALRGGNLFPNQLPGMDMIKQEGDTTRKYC

| Structure (SMILES) | inhibition [1] | inhibition [2] |
| --- | --- | --- |
| CC(=O)c1c(C)[nH]c(C(=O)Nc2ccc(N3CCCCCC3)cc2)c1C | -41.5% | 19.9% |
| CCOC(=O)C(=Cc1ccc(-n2cncn2)cc1)C(=O)OCC | 15.5% | 24.5% |
| Nc1ccc(C(=O)n2c3ccccc3c3ccccc32)cc1 | 20.2% | 17.5% |
| CCOC(=O)C1CCCCN1C(=O)CCc1c(C)nc2cc(-c3ccccc3)nn2c1C (centres undefined) | -0.8% | 70.2% (active) |
| O=C(c1ccccc1F)N1CCN(S(=O)(=O)c2ccc3c(c2)OCCO3)CC1 | 3.25% | 22.9% |
| CCOC(=O)Cc1ccc(NC(=O)c2ccc(C(C)(C)C)cc2)cc1 | -47.1% | 63.9% (active) |
| CCCC(=O)NC(c1ccccc1)c1ccc2cccnc2c1O (centres undefined) | -0.88% | 33.3% |
| C[C@@H]1CN([C@H](C)CO)C(=O)c2cc(NC(=O)Nc3ccc(C(F)(F)F)cc3)ccc2O[C@H]1CN(C)S(=O)(=O)c1ccccc1 | 18.9% | 32.9% |
| COC(=O)C1CN(Cc2ccccc2)CCS(=O)(=O)N1Cc1cn(Cc2ccc(Cl)cc2)nn1 (centres undefined) | -13.7% | -3.09% |
| COc1cccc(NC(=O)N2CCc3nc(Nc4ccc(C(C)C)cc4)ncc3C2)c1 | -73.3% | 7.35% |
| CS(=O)(=O)N1CCC(C(=O)NCc2ccccc2)CC1 | -4.73% | -13.2% |
| Cc1ccc(CS(=O)(=O)c2ncc(Cl)c(C(=O)Nc3ccc(OC(F)F)cc3)n2)cc1 | 76.9% (active) | 28.9% |
| Nc1cccc(-c2cc3ccccc3oc2=O)c1 | 22.1% | 56.9% (active) |
| O=C1CCCC/C1=C/Nc1ccc2c(c1)OCO2 | -58.7% | -65.5% |
| O=C(O)CCSc1nc2ccccc2s1 | 40.8% (active) | 58.5% (active) |
| CC(C)=CCc1c(O)ccc2c1OC(c1ccc(O)c(O)c1)CC2=O (centres undefined) | 10.7% | 56.9% (active) |
| O=C1C=CC2C3C(=O)N(c4ccccc4)C(=O)C3C1N2Cc1ccccc1 (centres undefined) | 30.5% | 65.9% (active) |
| CN1/C(=C/C=C/c2n(C)c3cc([N+](=O)[O-])c([N+](=O)[O-])cc3[n+]2C)C(C)(C)c2ccccc21 | 3.99% | -3.59% |
| Clc1cccc(-c2nc(-c3ccccn3)no2)c1 | -11% | 7.62% |
| CC(C)(CN1CCC(Cc2ccccc2)CC1)NS(=O)(=O)c1ccccc1 | 13.9% | 32.5% |
| CCOc1cccc(NC(=O)C2CC(=O)N(c3ccc(F)cc3)C2)c1 (centres undefined) | 6.75% | -14.1% |
| COc1ccc2c(n1)Sc1nc3ccccc3nc1N2 | -80.4% | -87.5% |
| NC1=NC(=O)/C(=C\c2cccnc2)S1 | -14.6% | 35.6% |
| CN1CCC(=NNc2ncnc3sc4c(c23)CCCC4)CC1 | -9.72% | -19.6% |

| Structure (SMILES) | inhibition [1] | inhibition [2] |
| --- | --- | --- |
| Cn1cc(S(=O)(=O)Nc2ccc3c(c2)OCCO3)cn1 | -16% | 32.5% |
| CC(C)COc1ccc(C/C(N)=N/n2cnnc2)cc1 | 22.1% | 40.3% |
| CC(C)(C)NC(=O)COC(=O)c1snc(C(=O)NC2CCCCC2)c1N | -7.99% | 8.82% |
| CC1CCc2nc(N)c(C#N)c(-c3cccn3C)c2C1 (centres undefined) | 15.5% | 15.7% |
| C=CS(=O)(=O)N(Cc1nnn(Cc2ccccc2)c1Br)[C@H](C(=O)OC)C(C)C | 18.8% | 27.4% |
| Cc1ccc(NC(=O)COC(=O)C2=NN(c3ccccc3)C(=O)CC2)c(Br)c1 | -16.2% | -37.9% |
| Cc1onc(C(=O)N2CCC(Cc3ccccc3)CC2)c1[N+](=O)[O-] | -1.3% | 5.37% |
| CN1C(=O)C(c2cn(C)c3ccccc23)(c2cn(C)c3ccccc23)c2cc(F)ccc21 | 11.8% | -37.4% |
| NNC(=O)COc1ccc(C(F)(F)F)cc1 | -3.76% | 4.91% |
| CCOc1ccc(C(=O)CCC(=O)Nc2cccc(S(=O)(=O)N3CCCCC3)c2)cc1 | 4.55% | 44.2% |
| CC(C)C[C@H]1CN(CCCC[C@H]2CNC(=O)C(=O)N2CCc2ccccc2)C(=O)C(=O)N1CCC1CCCCC1 | 10.7% | -17.3% |
| Cc1cc(=O)oc2cc(OC(C)C(=O)NCCc3ccc(S(N)(=O)=O)cc3)ccc12 (centres undefined) | -19.6% | -12.7% |
| CCOC(=O)c1c(C)[nH]c(C)c1C(=O)COC(=O)c1ccccc1O | 2.18% | 20.3% |
| Cc1nc2ccccc2c2c1CC(C(C)(Cl)Br)O2 (centres undefined) | 5.15% | 29.1% |
| COc1ccccc1/C=C/C1(C(=O)NC2CCCC2)CC(=O)N1c1ccc(F)cc1 (centres undefined) | 19.7% | 49.2% (active) |
| CCOc1ccc(-c2cc(CCCC(=O)NCCc3ccc(OC)c(OC)c3OC)no2)cc1 | 12.8% | 34.7% |
| COc1ccc(S(=O)(=O)N2c3ccc(F)cc3CCC2C)cc1 (centres undefined) | -6.76% | 1.23% |
| Cc1ccccc1CS(=O)(=O)c1ccc(C(=O)N2CCOCC2)cc1[N+](=O)[O-] | 14.6% | 24.6% |
| COc1ccc(/C=C2/SC(=S)N(CCCC(=O)N3CCN(C)CC3)C2=O)cc1 | 8.95% | 2.01% |
| CN(Cc1ccc(Cl)cc1)C(=O)CCl | 29.1% | 25.3% |
| NCCN1C(=O)S/C(=C\c2ccc3c(c2)OCO3)C1=O | 44% (active) | 56.6% (active) |
| O=S(=O)(c1cc(C(F)(F)F)ccc1Cl)N1CCN(c2ncnc3ccccc23)CC1 | 17.2% | 18.7% |
| COc1ccc(/C=C2\SC(=S)N(CCC(=O)N3CCCCC3CCO)C2=O)cc1 (centres undefined) | 1.26% | 26.7% |
| CCOC(=O)[C@]12CCC=C1N(CCC1=CCCCC1)C(=O)[C@H](CC(=O)N1CCC(c3ccccc3)CC1)C2 | 1.35% | -24.7% |

| Structure (SMILES) | inhibition [1] | inhibition [2] |
| --- | --- | --- |
| C=CS(=O)(=O)N(Cc1ccc(F)cc1)C(=C)C(=O)OC | 33.7% | -13.2% |
| O=C(Nc1cccc(F)c1)c1cccnc1 | 1.51% | -2.72% |
| C[C@H]1CCC[C@@H](O)CC(=O)c2c(O)cc(O)cc2CC(=O)O1 | 24% | 32.3% |
| Cc1nc(-c2ccc(NC(=O)c3ccco3)cc2)cs1 | 18.9% | 60.4% (active) |
| NC(=S)N1OC[C@@H]2COc3ccc4ccccc4c3[C@@H]21 | 2.09% | 48.6% (active) |
| NC(=O)c1ccsc1NC(=O)COC(=O)c1ccc([N+](=O)[O-])o1 | -4.1% | -22.5% |
| CCn1c(SCC(=O)c2ccc(-c3ccccc3)cc2)nnc1-c1ccc(C(C)(C)C)cc1 | 22.6% | 31.3% |
| O=C(O)c1ccccc1C=NN1CCCCCC1 | -9.35% | -24.3% |
| CCN(C(=O)C1CCCN(c2nnc(-n3cccc3)s2)C1)c1ccccc1C (centres undefined) | 11.5% | 16.4% |
| CN1c2ccccc2C(C)(C)C12C=Cc1cc(O)ccc1O2 (centres undefined) | -7.85% | 23.8% |
| O=C(CCCCl)NC(=S)Nc1cc(C(F)(F)F)ccc1N1CCOCC1 | -12.4% | -9.88% |
| Cc1sc2ncnc(N3CCC(C(=O)Nc4ccc(S(N)(=O)=O)cc4)CC3)c2c1C | -3.11% | 30.8% |
| Cc1ccc(-c2nnc(SCCC(=O)N3CCOCC3)o2)cc1 | -40.9% | -16.8% |
| O=C(O)CCC(=O)Nc1cccc(-c2csc(-c3ccccc3)n2)c1 | 47.1% (active) | 34.6% |
| COc1ccc(C)cc1Nc1n[n+](-c2ccccc2)c(-c2c(Cl)cccc2Cl)s1 | 19.4% | 22.7% |
| C=CS(=O)(=O)N(Cc1ccc(C)cc1)[C@@H](CO)C(=O)OC | 17.1% | 63.8% (active) |
| Cn1c(=O)c(=O)n(C)c2cc(S(=O)(=O)Nc3ccc4c(c3)OCCO4)ccc21 | -4.82% | 47.5% (active) |
| Cc1ccc(CN2C(=O)/C(=C\c3ccc(C(=O)NCc4cccnc4)cc3)Oc3ccccc32)cc1 | -0.83% | 50.2% (active) |
| COn1c2c(c3c4nonc4ccc31)CCCC2 | 0.98% | 18.7% |
| O=C(Cc1ccc([N+](=O)[O-])cc1)Nc1cccc(C(=O)N2CCCCC2)c1 | 13.5% | 23.7% |
| O=C(NC(=O)c1ccccc1)Nc1ccccn1 | 4.41% | 54.8% (active) |
| Cc1ccc(S(=O)(=O)N2[C@@H](c3ccc4c(c3)OCO4)C(C(=O)O)=C[C@H]2C(C)(C)C)cc1 | -12.9% | 1.95% |
| Cc1ccc([C@@H]2CC=C(C(=O)O)[C@H](c3ccccc3)N2S(=O)(=O)c2ccccc2C)cc1 | 0.1% | -13% |
| O=C(CSCc1ccc(C(=O)O)cc1)Nc1ccccc1 | -18.8% | -31.5% |
